This is one part of a sample in which hits are shown more often than they occur.
Apoferritin bind = candidate novel general anesthetic via apoferritin binding; AID 485281; Potency, µM (series often up to 77.5 µM), most hits filed as inhibitors; apoferritin/1-aminoanthracene competitive binding, fluorescence; 0.074% of 350,000 active; P02791; further: nearly all actives have a fitted effect of over 20% in size
Target sequence (P02791 2-175 limits assumed): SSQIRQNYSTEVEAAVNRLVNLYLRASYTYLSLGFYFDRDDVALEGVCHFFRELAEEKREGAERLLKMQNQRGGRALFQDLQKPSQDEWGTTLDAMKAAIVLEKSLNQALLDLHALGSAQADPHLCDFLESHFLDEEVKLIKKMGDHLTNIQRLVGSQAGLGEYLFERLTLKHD
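Horse-spleen apoferritin (10 uM) was mixed with 50% saturated 1-aminoanthracene in PBS, exposed to compounds for 10 min at room temperature, and read for fluorescence (ex 380 nm, em 535 nm). Competitive displacement was fitted with a four-parameter Hill equation.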
HTT aggregate = mutant huntingtin aggregation inhibition. PC12 HttQ103-GFP aggregates, Acumen cytometry, 40 h. Potency, µM (doses to about 46.1 µM), usual class: inhibitors. 1.1% of 220,000 active; further: nearly all actives have a fitted effect of over 60% in size
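PC12 cells stably carrying ecdysone-inducible HTT exon 1 Q103–GFP were induced with tebufenozide (100 nM final) and treated with library compounds in titration. GFP aggregates in lysates were counted by laser scanning cytometry.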
Epigenetic reg = derepresses silenced GFP reporter in murine cells. 0.2% of 280,000 active. murine LDR cells, GFP reporter derepression, 30 h. AID 1865. Potency, µM (top dose mostly 53.9 µM), hits mostly activators; further: nearly all actives have a fitted effect of over 60% in size
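In this reporter-derepression format, murine cells bearing a silenced integrated CMV-GFP locus incubate with test compound (30 h, 37 C), then are washed and imaged; fluorescent objects of 20–120 um count as induced cells.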
HTT ATP protect = Huntington cell model cytoprotection by ATP luminescence; PC12 HTT-Q103 induced, cytoprotection, ATP luminescence, 40 h; Potency, µM (doses to about 56.4 µM), most hits filed as activators; 0.14% of 230,000 active; AID 1471; further: nearly all actives have a fitted effect of over 45% in size
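ATP quantification (ATPlite) reports survival of PC12 cells in which tebufenozide, 100 nM final, switches on Htt exon 1 with 103 glutamines linked to GFP; compounds are titrated.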
PTAP TSG101 blk = blocks PTAP/TSG101 interaction to inhibit HIV-1 budding; Fluorescence polarization, FITC-PTAP peptide / Tsg101 binding; Potency, µM (doses to about 115 µM), usual class: inhibitors; 340,000 tested, under 10 active; AID 493005; active means well fitted inhibition curve with a large enough effect in the main read-out, with a control signal flat, not every such curve was filed as active; inconclusive means small, poorly fitted or top-dose-only effect, or effect the other way, or a change in a side signal; inactive means no such curve, though single readings can be large or run the other way
Target sequence (Q99816 whole entry, looked up): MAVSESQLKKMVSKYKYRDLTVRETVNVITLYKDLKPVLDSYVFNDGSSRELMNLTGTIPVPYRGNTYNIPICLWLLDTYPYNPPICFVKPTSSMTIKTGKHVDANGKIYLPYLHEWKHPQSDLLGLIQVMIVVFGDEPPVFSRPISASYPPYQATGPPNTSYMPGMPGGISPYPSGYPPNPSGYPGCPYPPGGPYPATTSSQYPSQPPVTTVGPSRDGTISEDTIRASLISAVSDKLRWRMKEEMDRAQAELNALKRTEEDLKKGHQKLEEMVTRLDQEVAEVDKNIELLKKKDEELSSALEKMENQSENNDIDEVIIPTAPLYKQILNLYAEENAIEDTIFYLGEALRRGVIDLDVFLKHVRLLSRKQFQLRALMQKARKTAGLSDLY
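Compounds were pin-transferred onto Tsg101 binding domain (10 uM final) in HEPES pH 7.5 buffer, then FITC-PTAP peptide was added at 50 nM final. After 20 min at RT, polarization reported peptide displacement across a qHTS concentration series.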
PINK1 expr mod = changes PINK1 expression. PINK1 immunofluorescence, high-content cytometry, 24 h. 0.2% of 410,000 active. Potency, µM (titrated, usually from 76.6 µM), most hits filed as activators. AID 624263; active means well fitted activation curve with a large enough effect; inconclusive means small, poorly fitted or top-dose-only effect; cell line not stated here; further: nearly all actives have a fitted effect of over 65% in size
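A stable cell line was treated with compounds at 5 concentrations for 24 hours, with CCCP as control. PINK1 levels and mitochondrial localization were measured by immunofluorescence with mitochondrial, cell and nuclear markers after fixation, read by laser-scanning cytometry.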
Numbers stand for hits; [ ] = remark or other dose. Unless noted, the call rests on the fitted dose curve; in most records, active means well fitted curve in the direction sought with a large enough effect; inconclusive means small, poorly fitted or top-dose-only effect, or another doubt; inactive means no such curve, though single readings can be large; an effect the other way counts as inactive or inconclusive.

`CN(C)c1ccc(/C=C2\C=Cc3ccccc32)cc1[N+](=O)[O-]` gave PINK1 expr mod inactive.
`Cc1ccc(OCC(=O)N2CCN(C(=O)c3ccncc3)CC2)cc1` gave Apoferritin bind inactive, HTT aggregate 0.0282µM, Epigenetic reg inactive, PTAP TSG101 blk inactive and PINK1 expr mod inactive.
Screening Cc1cc(/C=N/n2cnnc2)c(C)n1-c1ccc(OCc2ccc(F)cc2)cc1 returned Apoferritin bind inconclusive, HTT aggregate 7.08µM, Epigenetic reg inactive, HTT ATP protect inactive[10 µM] and PTAP TSG101 blk inactive.
Screening O=C(COC(=O)CNC(=O)C1CCCCC1)NC1CCCC1 returned PINK1 expr mod inactive.
Screening COC(=O)[C@@H]1CCCN1Cc1ccc2c(c1)CN(Cc1ccc(OC)c(C)c1)CCO2 returned PINK1 expr mod inactive.
For COc1ccccc1Cn1c(-c2ccccc2OC)nc2ccccc21 the results were Apoferritin bind inactive, HTT aggregate inconclusive, Epigenetic reg inactive, HTT ATP protect inactive[10 µM], PTAP TSG101 blk inactive and PINK1 expr mod inactive.
Cc1cnc(SCc2ccccn2)nc1C1CCCN(C(=O)c2cc3ccccc3oc2=O)C1 (centres undefined) was read as PINK1 expr mod inactive.
For O=C(Nc1nc(-c2ccccn2)cs1)c1ccc(Cl)s1 the results were Apoferritin bind inactive, HTT aggregate 0.89µM, Epigenetic reg 22µM, HTT ATP protect inactive[10 µM], PTAP TSG101 blk inactive and PINK1 expr mod inactive.
Screening CC(SCc1ccccc1)C(=O)Nc1ccc(F)cc1 (centres undefined) returned Apoferritin bind inactive, HTT aggregate inactive, Epigenetic reg inactive, PTAP TSG101 blk inactive and PINK1 expr mod inactive.
For O=C1/C(=C/c2ccncc2)SC(=S)N1Cc1ccccc1 the results were Apoferritin bind inactive, HTT aggregate inactive[9.22 µM], Epigenetic reg 16µM, HTT ATP protect inactive[10 µM], PTAP TSG101 blk inactive and PINK1 expr mod inactive.
`COc1ccc(/C=C2\SC(=S)N(CCC(=O)N3CCCCC3)C2=O)cc1` gave Apoferritin bind inactive, PTAP TSG101 blk inactive and PINK1 expr mod inactive.
`CCN1/C(=C/c2cc[n+](CCCS(=O)(=O)[O-])c3ccccc23)Sc2ccccc21` gave Apoferritin bind inactive, HTT aggregate inactive, Epigenetic reg 13µM, HTT ATP protect inactive[10 µM], PTAP TSG101 blk inactive and PINK1 expr mod inactive.
O=C(C[n+]1cc(Br)cc2ccccc21)c1ccc(Cl)cc1 was read as Apoferritin bind inactive, PTAP TSG101 blk inactive and PINK1 expr mod 14.1µM.
`COc1cc(=O)n2c(c1C(=O)NC(C)c1ccco1)CCN(Cc1cc(C)ccc1C)CC2` (centres undefined) gave PINK1 expr mod inactive.
Screening C[n+]1ccnc2cc(Cl)ccc21 returned PINK1 expr mod inactive.
Cn1c(Sc2ccccc2Cl)c(C=O)c2ccccc21 was read as Apoferritin bind inconclusive, HTT aggregate inactive, Epigenetic reg inactive, HTT ATP protect inactive, PTAP TSG101 blk inactive and PINK1 expr mod inactive.
CCC(C)NC(=O)CSc1nc(-c2cccs2)cc(C(F)(F)F)n1 (centres undefined) was read as Apoferritin bind inactive, HTT aggregate 13µM, Epigenetic reg inactive, HTT ATP protect inactive[10 µM] and PTAP TSG101 blk inactive.
Screening COc1ccc(C(=O)NCc2nc(-c3cccc(C)c3)no2)cc1OC returned Apoferritin bind inactive, Epigenetic reg inactive and PINK1 expr mod inactive.
`COC(=O)c1ccccc1NC(=O)c1noc2c1CSc1ccccc1-2` gave Apoferritin bind inactive, Epigenetic reg inactive and PINK1 expr mod inactive.
O=c1cc(C(Cl)(Cl)Cl)oc2c1ccc1ccccc12 was read as Apoferritin bind inactive, HTT aggregate 7.08µM, Epigenetic reg inactive, HTT ATP protect inactive, PTAP TSG101 blk inactive and PINK1 expr mod inactive.
COc1cc([N+](=O)[O-])cc(/C=N/NC(=O)C(C)Nc2cccc(C)c2)c1O (centres undefined) was read as Apoferritin bind inactive, HTT aggregate 10µM, Epigenetic reg inactive, HTT ATP protect inactive[10 µM], PTAP TSG101 blk inactive and PINK1 expr mod inactive.
Cn1c(C=O)c(C#CC(C)(C)O)c2ccccc21 was read as PTAP TSG101 blk inactive and PINK1 expr mod inactive.
`FC(F)(F)c1cnc(-c2cc3c(c(OCC4CCCO4)c2)OCCN(Cc2cccn2-c2nccs2)C3)c(Cl)c1` (centres undefined) gave PINK1 expr mod inactive.
Screening CCOC(=O)c1sc(=S)n(C)c1NC(=O)c1cccc(Br)c1 returned Apoferritin bind inactive, HTT aggregate inactive[9.22 µM], Epigenetic reg inactive, HTT ATP protect inactive[10 µM], PTAP TSG101 blk inactive and PINK1 expr mod 39.8µM.
Screening Cc1ccn2c(Nc3c(C)cccc3C)c(-c3ccc(Cl)s3)nc2c1 returned Apoferritin bind inactive, Epigenetic reg inactive and PINK1 expr mod inactive.
`Cc1nc([N+](=O)[O-])c(Sc2nc3ccccc3n2C)n1Cc1ccccc1` gave Apoferritin bind inactive, HTT aggregate 10µM, Epigenetic reg inactive, HTT ATP protect inactive[10 µM], PTAP TSG101 blk inactive and PINK1 expr mod inactive.
O=c1c2ccccc2nc2n1-c1ccccc1CCC2 was read as Apoferritin bind inactive, HTT aggregate inactive, Epigenetic reg inactive, HTT ATP protect inactive, PTAP TSG101 blk inactive and PINK1 expr mod inactive.
For O=C(O)Cc1csc(Nc2cccc(Cl)c2)n1 the results were Apoferritin bind 10µM, HTT aggregate inactive, Epigenetic reg inactive, HTT ATP protect inactive[10 µM], PTAP TSG101 blk inactive and PINK1 expr mod inactive.
`CC1CCCN(c2nc(-c3cccnc3)nc3scc(-c4ccccc4)c23)C1` (centres undefined) gave Apoferritin bind inactive, HTT aggregate inactive, Epigenetic reg inactive, HTT ATP protect inactive[10 µM], PTAP TSG101 blk inactive and PINK1 expr mod 28.2µM.
For COC(=O)c1ccc(Nc2c([N+](=O)[O-])ccc3nonc23)cc1 the results were Apoferritin bind inactive, PTAP TSG101 blk inactive and PINK1 expr mod 14.1µM.
`CCC1(C)Cc2c(sc3nnn(CC(=O)Nc4ccc(C)cc4)c(=O)c23)CO1` (centres undefined) gave Apoferritin bind inconclusive, HTT aggregate inactive, Epigenetic reg inactive, HTT ATP protect inactive, PTAP TSG101 blk inactive and PINK1 expr mod 10µM.
CN1\C(=C/C=C/C=C/C=[N+](C)C)C(C)(C)c2ccccc21 was read as Apoferritin bind inconclusive, HTT aggregate 10µM, Epigenetic reg inactive, HTT ATP protect inactive, PTAP TSG101 blk inactive and PINK1 expr mod inconclusive.

Bioassay records deposited in PubChem BioAssay by National Center for Advancing Translational Sciences (NCATS).
